Drawing on PubChem BioAssay (Tox21), this text covers Potency for 14 molecules.

In experiment [1] the target is Cytochrome P450 2C19 (Homo sapiens) (UniProt P33261). Kind of experiment: Cytochrome P450 Family 2 Subfamily C Member 19 (CYP2C19) small molecule antagonists: luciferase reporter qHTS assay (AID 1671197). Also: nearly all actives have a fitted effect of over 65% in size. The essentials:
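Light output is proportional to CYP2C19 activity: proluciferin substrate is converted to luciferin, then detected by a luciferin detection reagent that also stops the 1 h, 37C NADPH-driven reaction. Ketoconazole serves as positive control.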
On the technique in general: In a reporter assay the amount or activity of a reporter protein is the signal.

Experiment [2] deals with Cytochrome P450 2C9 (Homo sapiens) (UniProt P11712). The experiment is described as follows: Cytochrome P450 Family 2 Subfamily C Member 9 (CYP2C9) small molecule antagonists: luciferase reporter qHTS assay (AID 1671198). Also: nearly all actives have a fitted effect of over 50% in size. The gist of the method: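 CYP2C9 activity was measured with a P450-Glo proluciferin substrate. Enzyme–substrate mix was held with compound for 10 min at room temperature, then NADPH regeneration solution was added for 1 h at 37C. Luciferin product was read as luminescence.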

In experiment [3] the target is Cytochrome P450 1A2 (Homo sapiens) (UniProt P05177). The experiment is described as follows: Cytochrome P450 Family 1 Subfamily A Member 2 (CYP1A2) small molecule antagonists: luciferase reporter qHTS assay (AID 1671199). Also: nearly all actives have a fitted effect of over 50% in size. The essentials: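 CYP1A2 turnover of a luminogenic substrate was quantified after 1 h with NADPH regeneration at room temperature. Furafylline served as positive control.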

In experiment [4] the target is Voltage-gated inwardly rectifying potassium channel KCNH2 (Homo sapiens) (UniProt Q12809). Kind of experiment: Human Ether-a-go-go-Related Gene (hERG) channel small molecule antagonists: fluorescence cell-based qHTS assay (AID 1671200). Also: nearly all actives have a fitted effect of over 50% in size. The gist of the method:
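Thallium flux as potassium surrogate: FluxOR II dye loaded 1 h at room temperature into hERG-expressing U2OS cells, then stimulus buffer added after 10 min. Kinetic 480 nm excitation/540 nm emission read, 2 min.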
In general terms: hERG is a cardiac potassium channel; its block is linked to QT prolongation.

Records with an inconclusive call do not appear. Activity calls are given as the source filed them. Calls follow the shape of the dose curve; as a rule, active = well fitted curve in the direction sought with a large enough effect in the repeat runs; inconclusive = weak or mixed curves; inactive = no such curve, though single readings can be large; an effect the other way counts as inactive or inconclusive.
Potency is read from the fitted curve at half-maximal effect.

Cytochrome P450 2C9 (Homo sapiens), sequence (P11712 whole entry, looked up): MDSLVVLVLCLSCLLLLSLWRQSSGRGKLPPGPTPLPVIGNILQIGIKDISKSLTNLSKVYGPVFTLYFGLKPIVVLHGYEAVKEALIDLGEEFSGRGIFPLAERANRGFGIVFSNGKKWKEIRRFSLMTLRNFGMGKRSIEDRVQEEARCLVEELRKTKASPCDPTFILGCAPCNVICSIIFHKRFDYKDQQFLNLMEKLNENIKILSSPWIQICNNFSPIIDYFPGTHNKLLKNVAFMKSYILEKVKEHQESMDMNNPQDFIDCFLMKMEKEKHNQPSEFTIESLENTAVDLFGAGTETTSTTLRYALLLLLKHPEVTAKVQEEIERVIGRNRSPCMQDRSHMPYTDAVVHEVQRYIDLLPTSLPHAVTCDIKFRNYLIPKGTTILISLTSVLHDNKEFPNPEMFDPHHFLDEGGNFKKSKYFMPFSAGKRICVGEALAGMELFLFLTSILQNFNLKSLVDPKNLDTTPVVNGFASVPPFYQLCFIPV
Cytochrome P450 1A2 (Homo sapiens), sequence (P05177 whole entry, looked up): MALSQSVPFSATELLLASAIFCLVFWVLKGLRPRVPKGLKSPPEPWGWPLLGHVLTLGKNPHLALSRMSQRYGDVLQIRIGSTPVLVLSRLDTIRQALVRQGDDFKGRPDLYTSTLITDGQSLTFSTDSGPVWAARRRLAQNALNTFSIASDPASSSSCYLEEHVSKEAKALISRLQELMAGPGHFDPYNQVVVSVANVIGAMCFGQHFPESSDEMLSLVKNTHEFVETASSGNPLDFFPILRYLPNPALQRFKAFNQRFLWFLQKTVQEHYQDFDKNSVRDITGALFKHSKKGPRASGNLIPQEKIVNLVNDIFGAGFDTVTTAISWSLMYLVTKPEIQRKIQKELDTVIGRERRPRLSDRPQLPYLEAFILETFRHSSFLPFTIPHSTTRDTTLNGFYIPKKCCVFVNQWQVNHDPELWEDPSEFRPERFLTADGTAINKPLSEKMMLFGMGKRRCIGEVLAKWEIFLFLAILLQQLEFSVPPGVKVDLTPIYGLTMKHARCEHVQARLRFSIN
Cytochrome P450 2C19 (Homo sapiens), sequence (P33261 whole entry, looked up): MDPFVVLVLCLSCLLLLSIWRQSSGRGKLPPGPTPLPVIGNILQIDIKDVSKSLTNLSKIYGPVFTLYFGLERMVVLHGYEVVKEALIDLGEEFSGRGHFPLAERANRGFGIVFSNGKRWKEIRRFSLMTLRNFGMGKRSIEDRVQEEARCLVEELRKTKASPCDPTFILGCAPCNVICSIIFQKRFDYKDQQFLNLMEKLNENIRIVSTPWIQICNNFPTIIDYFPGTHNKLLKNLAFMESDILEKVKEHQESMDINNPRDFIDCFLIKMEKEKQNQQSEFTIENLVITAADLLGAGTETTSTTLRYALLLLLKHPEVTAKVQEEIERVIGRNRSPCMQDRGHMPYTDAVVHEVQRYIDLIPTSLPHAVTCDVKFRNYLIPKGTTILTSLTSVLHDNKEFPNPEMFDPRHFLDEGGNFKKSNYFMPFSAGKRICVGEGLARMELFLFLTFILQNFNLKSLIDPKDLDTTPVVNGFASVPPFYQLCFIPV
Voltage-gated inwardly rectifying potassium channel KCNH2 (Homo sapiens), sequence (Q12809 whole entry, looked up): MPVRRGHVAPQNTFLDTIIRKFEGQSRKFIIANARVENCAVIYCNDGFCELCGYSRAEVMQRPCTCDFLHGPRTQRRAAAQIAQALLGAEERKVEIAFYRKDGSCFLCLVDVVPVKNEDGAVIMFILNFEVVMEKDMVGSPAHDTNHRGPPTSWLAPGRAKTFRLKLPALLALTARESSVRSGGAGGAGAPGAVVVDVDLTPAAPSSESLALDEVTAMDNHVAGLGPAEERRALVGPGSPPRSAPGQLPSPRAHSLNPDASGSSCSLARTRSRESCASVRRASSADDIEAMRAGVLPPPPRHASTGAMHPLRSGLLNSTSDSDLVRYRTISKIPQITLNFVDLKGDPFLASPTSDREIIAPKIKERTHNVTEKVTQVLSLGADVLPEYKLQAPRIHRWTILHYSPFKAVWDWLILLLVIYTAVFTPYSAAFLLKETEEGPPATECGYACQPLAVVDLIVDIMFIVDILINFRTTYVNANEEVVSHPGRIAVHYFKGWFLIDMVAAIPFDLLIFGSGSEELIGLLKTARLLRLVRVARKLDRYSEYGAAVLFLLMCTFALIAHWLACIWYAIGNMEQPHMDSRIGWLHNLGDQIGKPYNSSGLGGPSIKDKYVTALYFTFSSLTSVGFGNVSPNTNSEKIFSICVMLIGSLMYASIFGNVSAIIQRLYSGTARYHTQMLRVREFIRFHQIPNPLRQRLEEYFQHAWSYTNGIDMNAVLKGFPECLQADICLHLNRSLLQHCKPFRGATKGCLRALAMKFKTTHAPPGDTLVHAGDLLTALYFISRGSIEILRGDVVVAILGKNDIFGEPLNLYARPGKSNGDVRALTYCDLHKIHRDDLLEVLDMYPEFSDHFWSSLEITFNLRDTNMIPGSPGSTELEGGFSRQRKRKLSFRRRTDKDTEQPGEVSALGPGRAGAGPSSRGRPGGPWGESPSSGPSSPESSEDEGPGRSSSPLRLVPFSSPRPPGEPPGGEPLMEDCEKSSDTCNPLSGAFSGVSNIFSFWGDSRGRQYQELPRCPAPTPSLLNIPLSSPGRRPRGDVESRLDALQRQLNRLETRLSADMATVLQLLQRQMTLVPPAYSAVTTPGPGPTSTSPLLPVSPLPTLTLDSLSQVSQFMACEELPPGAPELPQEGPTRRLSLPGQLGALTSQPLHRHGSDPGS

In the case of `CN1CCC(=C2c3ccccc3Sc3ccccc32)CC1`, the Potency was 38.9 µM (active) in experiment [1] and 12 µM (active) in experiment [4]. In addition, the Potency result in experiment [2] and in experiment [3] was “inactive” throughout.
As to `O=C1c2ccccc2S(=O)(=O)N1CCCCN1CCN(c2ncccn2)CC1`, the Potency result in experiment [1] and in experiment [3] was “inactive” throughout. In addition, the Potency in experiment [2] was 15.5 µM (active).
Consider `CCN(CC)CCNC(=O)c1cc(Br)c(N)cc1OC`, for which the Potency result in experiment [1] and in experiment [2] was “inactive” each time.
As for `COC(=O)C1=C(C)NC(COC(N)=O)=C(C(=O)OC(C)C)C1c1cccc(Cl)c1Cl` (centres undefined), the Potency in experiment [1] is 15.5 µM (active); in experiment [2], 8.71 µM (active).
As to `CC(C)Cc1ccc(C(C)C(=O)OCc2ccccn2)cc1` (centres undefined), the Potency in experiment [1] is 7.76 µM (active); in experiment [2] it was 7.76 µM (active); in experiment [3], 32.3 µM (active).
As to `c1ccc(CNCCNCc2ccccc2)cc1`, the Potency in experiment [1] is 7.76 µM (active). In experiment [2], the Potency entry is “inactive”.
On to `Cc1c(N)cccc1[N+](=O)[O-]`, for which the Potency entry in experiment [1], in experiment [2] and in experiment [4] was “inactive” throughout. Moreover, the Potency in experiment [3] is 32.2 µM (active).
As for `CC(=O)[O][Al][O]C(C)=O`, the Potency entry in experiment [1], in experiment [2], in experiment [3] and in experiment [4] was “inactive” each time.
For `Nc1c(CC(=O)O)cccc1C(=O)c1ccc(Br)cc1`, the Potency entry in experiment [1], in experiment [2], in experiment [3] and in experiment [4] was “inactive” each time.
`Cc1nn(C)c(Oc2ccccc2)c1/C=N/OCc1ccc(C(=O)OC(C)(C)C)cc1`: the Potency was 2 µM (active) in experiment [1] and 2.83 µM (active) in experiment [2].
On to `O=S(=O)(Oc1ccc(Cl)cc1)c1ccccc1`, for which the Potency is 0.894 µM (active) in experiment [1], 31.7 µM (active) in experiment [2] and 5.64 µM (active) in experiment [3]. The Potency result in experiment [4] was “inactive”.
With `CC/C=C\CCOC(=O)CC`, the Potency entry in experiment [1], in experiment [2], in experiment [3] and in experiment [4] was “inactive” in each case.
Turning to `OCCNCc1ccccc1`, in experiment [1], the Potency was 44.8 µM (active). Further, the Potency entry in experiment [2] is “inactive”.
Regarding `CCNc1cc(O)ccc1C`, the Potency was 35.2 µM (active) in experiment [1], 9.92 µM (active) in experiment [2] and 12.5 µM (active) in experiment [3]. In experiment [4], the Potency result was “inactive”.
